Measurements published in PubChem BioAssay (NCATS).
Inconclusive results are not listed. Entries that show only a call come without a potency. Unmarked numbers belong to inactive results. Calls of active or inactive are those of the source. Calls follow the shape of the dose curve; as a rule, active = well fitted inhibition curve with a large enough effect; inconclusive = small, poorly fitted or top-dose-only effect; inactive = flat fitted curve, though single readings scatter.

Assays:
[1] = qHTS profiling for inhibitors of Plasmodium falciparum proliferation (AID 504749); also: nearly all actives have a fitted effect of over 60% in size; details: P. falciparum in erythrocytes, SYBR Green DNA, 72 h
Summary of the method: (§1)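 Quantitative HTS: compounds pinned into medium, infected erythrocytes added (0.3% parasitemia, 2.5% hematocrit), 72 h culture at 37 C under 5% CO2. Saponin/Triton lysis with SYBR Green I, overnight RT, then fluorescence read.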

3D7 = test: as above; details: P. falciparum in erythrocytes, SYBR Green DNA, 72 h; series mostly up to 28.7 µM
Summary of the method: as §1

7G8 = test: as above; details: P. falciparum in erythrocytes, SYBR Green DNA, 72 h; series mostly up to 28.7 µM
Summary of the method: as §1

AA1029 = test: as above; details: P. falciparum in erythrocytes, SYBR Green DNA, 72 h; series mostly up to 28.7 µM
Summary of the method: as §1

AS120 = test: as above; details: P. falciparum in erythrocytes, SYBR Green DNA, 72 h; series mostly up to 28.7 µM
Summary of the method: as §1

ATS189 = test: as above; details: P. falciparum in erythrocytes, SYBR Green DNA, 72 h; series mostly up to 28.7 µM
Summary of the method: as §1

ATS95 = test: as above; details: P. falciparum in erythrocytes, SYBR Green DNA, 72 h; series mostly up to 28.7 µM
Summary of the method: as §1

C2A = test: as above; details: P. falciparum in erythrocytes, SYBR Green DNA, 72 h; series mostly up to 28.7 µM
Summary of the method: as §1

CP185 = test: as above; details: P. falciparum in erythrocytes, SYBR Green DNA, 72 h; series mostly up to 28.7 µM
Summary of the method: as §1

CP191 = test: as above; details: P. falciparum in erythrocytes, SYBR Green DNA, 72 h; series mostly up to 28.7 µM
Summary of the method: as §1

CP192 = test: as above; details: P. falciparum in erythrocytes, SYBR Green DNA, 72 h; series mostly up to 28.7 µM
Summary of the method: as §1

CP194 = test: as above; details: P. falciparum in erythrocytes, SYBR Green DNA, 72 h; series mostly up to 28.7 µM
Summary of the method: as §1

CP201 = test: as above; details: P. falciparum in erythrocytes, SYBR Green DNA, 72 h; series mostly up to 28.7 µM
Summary of the method: as §1

CP203 = test: as above; details: P. falciparum in erythrocytes, SYBR Green DNA, 72 h; series mostly up to 28.7 µM
Summary of the method: as §1

CP211 = test: as above; details: P. falciparum in erythrocytes, SYBR Green DNA, 72 h; series mostly up to 28.7 µM
Summary of the method: as §1

CP215 = test: as above; details: P. falciparum in erythrocytes, SYBR Green DNA, 72 h; series mostly up to 28.7 µM
Summary of the method: as §1

CP217 = test: as above; details: P. falciparum in erythrocytes, SYBR Green DNA, 72 h; series mostly up to 28.7 µM
Summary of the method: as §1

[2] = at 28.7 µM (top of the series), parasite line A
[3] = at 28.7 µM (top of the series), parasite line B
[4] = at 12.8 µM (top of the series), parasite line A
[5] = at 12.8 µM (top of the series), parasite line B
Potency is read from the fitted curve at half-maximal effect.

For CC(=O)Nc1ncc([N+](=O)[O-])s1, the activity, negative = inhibition [1, 2] was 11.2%, the activity, negative = inhibition [1, 3] was 9.19% and the Potency (3D7) was “inactive”. The Potency (7G8) was “inactive”, the Potency (AA1029) was “inactive” and the Potency (AS120) was “inactive”. The Potency (ATS189) was “inactive”, the Potency (ATS95) was “inactive” and the Potency (C2A) was “inactive”. The Potency (CP185) was “inactive”, the Potency (CP191) was “inactive” and the Potency (CP192) was “inactive”. For the same molecule, the Potency (CP194) was “inactive”, the Potency (CP201) was “inactive” and the Potency (CP203) was “inactive”. The Potency (CP211) was “inactive”, the Potency (CP215) was “inactive” and the Potency (CP217) was “inactive”.
In the case of O=C(NCCc1c[nH]c2ccccc12)c1cccnc1, the activity, negative = inhibition [1, 2] is reported as 0.138%, the activity, negative = inhibition [1, 3] is reported as 13.6% and the Potency (3D7) is reported as “inactive”. The Potency (7G8) was “inactive”, the Potency (AA1029) was “inactive” and the Potency (AS120) was “inactive”. The Potency (ATS189) was “inactive”, the Potency (ATS95) was “inactive” and the Potency (C2A) was “inactive”. The Potency (CP185) was “inactive”, the Potency (CP191) was “inactive” and the Potency (CP192) was “inactive”. For the same molecule, the Potency (CP194) was “inactive”, the Potency (CP201) was “inactive” and the Potency (CP203) was “inactive”. For the same molecule, the Potency (CP211) was “inactive”, the Potency (CP215) was “inactive” and the Potency (CP217) was “inactive”.
With Cc1cc(C)cc(OCC2CNC(=O)O2)c1 (stereo unspecified) the activity, negative = inhibition [1, 2] was -4.76%, the activity, negative = inhibition [1, 3] was 4.34% and the Potency (3D7) was “inactive”. For the same molecule, the Potency (7G8) was “inactive”, the Potency (AA1029) was “inactive” and the Potency (AS120) was “inactive”. The Potency (ATS189) was “inactive”, the Potency (ATS95) was “inactive” and the Potency (C2A) was “inactive”. For the same molecule, the Potency (CP185) was “inactive”, the Potency (CP191) was “inactive” and the Potency (CP192) was “inactive”. For the same molecule, the Potency (CP194) was “inactive”, the Potency (CP201) was “inactive” and the Potency (CP203) was “inactive”. For the same molecule, the Potency (CP211) was “inactive”, the Potency (CP215) was “inactive” and the Potency (CP217) was “inactive”.
For c1ccc(CC2=NCCN2)cc1, the activity, negative = inhibition [1, 4] was -1.06%, the activity, negative = inhibition [1, 5] was -2.59% and the Potency (3D7) was “inactive”. The Potency (7G8) was “inactive”, the Potency (AA1029) was “inactive” and the Potency (AS120) was “inactive”. For the same molecule, the Potency (ATS189) was “inactive”, the Potency (ATS95) was “inactive” and the Potency (C2A) was “inactive”. For the same molecule, the Potency (CP185) was “inactive”, the Potency (CP191) was “inactive” and the Potency (CP192) was “inactive”. For the same molecule, the Potency (CP194) was “inactive”, the Potency (CP201) was “inactive” and the Potency (CP203) was “inactive”. The Potency (CP211) was “inactive”, the Potency (CP215) was “inactive” and the Potency (CP217) was “inactive”.
For O=C(Nc1cccc(C2=NCCN2)c1)Nc1cccc(C2=NCCN2)c1, the Potency ([1]; parasite line A) was 8.91 µM (active), the Potency ([1]; parasite line B) was 11.2 µM (active) and the Potency (3D7) was 10 µM (active). The Potency (7G8) was 0.398 µM (active), the Potency (AA1029) was 7.08 µM (active) and the Potency (AS120) was 2.82 µM (active). For the same molecule, the Potency (ATS189) was 2.82 µM (active), the Potency (ATS95) was 5.01 µM (active) and the Potency (C2A) was 5.01 µM (active). For the same molecule, the Potency (CP185) was 4.47 µM (active), the Potency (CP191) was 1.12 µM (active) and the Potency (CP192) was 15.1 µM (active). For the same molecule, the Potency (CP194) was 15.1 µM (active), the Potency (CP201) was 13.5 µM (active) and the Potency (CP203) was 15.1 µM (active). The Potency (CP211) was 13.5 µM (active), the Potency (CP215) was 12 µM (active) and the Potency (CP217) was 3.55 µM (active).
In the case of CCCCCCCCCCCCCC(=O)OC(C)C, the activity, negative = inhibition [1, 2] is reported as 2.55%, the activity, negative = inhibition [1, 3] is reported as 10.9% and the Potency (3D7) is reported as “inactive”. For the same molecule, the Potency (7G8) was “inactive”, the Potency (AA1029) was “inactive” and the Potency (AS120) was “inactive”. The Potency (ATS189) was “inactive”, the Potency (ATS95) was “inactive” and the Potency (C2A) was “inactive”. For the same molecule, the Potency (CP185) was “inactive”, the Potency (CP191) was “inactive” and the Potency (CP192) was “inactive”. The Potency (CP194) was “inactive”, the Potency (CP201) was “inactive” and the Potency (CP203) was “inactive”. The Potency (CP211) was “inactive”, the Potency (CP215) was “inactive” and the Potency (CP217) was “inactive”.
In the case of NC(N)=NCc1cccc(I)c1, the activity, negative = inhibition [1, 2] is reported as -25.5%, the activity, negative = inhibition [1, 3] is reported as -23.4% and the Potency (3D7) is reported as “inactive”. The Potency (7G8) was “inactive”, the Potency (AA1029) was “inactive” and the Potency (AS120) was “inactive”. The Potency (ATS189) was “inactive”, the Potency (ATS95) was “inactive” and the Potency (C2A) was “inactive”. For the same molecule, the Potency (CP185) was “inactive”, the Potency (CP191) was “inactive” and the Potency (CP192) was “inactive”. For the same molecule, the Potency (CP194) was “inactive”, the Potency (CP201) was “inactive” and the Potency (CP203) was “inactive”. The Potency (CP211) was “inactive”, the Potency (CP215) was “inactive” and the Potency (CP217) was “inactive”.
With O=C(O)C1(C(=O)O)CCC1.[NH2-].[NH2-].[Pt+2] the activity, negative = inhibition [1, 2] was -5.41%, the activity, negative = inhibition [1, 3] was -0.756% and the Potency (3D7) was “inactive”. The Potency (7G8) was 14.1 µM (active), the Potency (AA1029) was “inactive” and the Potency (AS120) was “inactive”. The Potency (ATS189) was “inactive”, the Potency (ATS95) was “inactive” and the Potency (C2A) was “inactive”. For the same molecule, the Potency (CP185) was “inactive”, the Potency (CP191) was “inactive” and the Potency (CP192) was “inactive”. The Potency (CP194) was “inactive”, the Potency (CP201) was “inactive” and the Potency (CP203) was “inactive”. The Potency (CP211) was “inactive”, the Potency (CP215) was “inactive” and the Potency (CP217) was “inactive”.
For O=C(Nc1ncc([N+](=O)[O-])s1)c1cccs1, the activity, negative = inhibition [1, 2] was 5.2%, the activity, negative = inhibition [1, 3] was -2.66% and the Potency (3D7) was “inactive”. For the same molecule, the Potency (7G8) was “inactive”, the Potency (AA1029) was “inactive” and the Potency (AS120) was “inactive”. For the same molecule, the Potency (ATS189) was “inactive”, the Potency (ATS95) was “inactive” and the Potency (C2A) was “inactive”. The Potency (CP185) was “inactive”, the Potency (CP191) was “inactive” and the Potency (CP192) was “inactive”. The Potency (CP194) was “inactive”, the Potency (CP201) was “inactive” and the Potency (CP203) was “inactive”. The Potency (CP211) was “inactive”, the Potency (CP215) was “inactive” and the Potency (CP217) was “inactive”.
In the case of C#C[C@]1(O)CC[C@H]2[C@@H]3CCC4=Cc5oncc5C[C@]4(C)[C@H]3CC[C@@]21C, the activity, negative = inhibition [1, 2] is reported as -28.2%, the activity, negative = inhibition [1, 3] is reported as -11.7% and the Potency (3D7) is reported as “inactive”. The Potency (7G8) was “inactive”, the Potency (AA1029) was “inactive” and the Potency (AS120) was “inactive”. For the same molecule, the Potency (ATS189) was “inactive”, the Potency (ATS95) was “inactive” and the Potency (C2A) was “inactive”. The Potency (CP185) was “inactive”, the Potency (CP191) was “inactive” and the Potency (CP192) was “inactive”. The Potency (CP194) was “inactive”, the Potency (CP201) was “inactive” and the Potency (CP203) was “inactive”. For the same molecule, the Potency (CP211) was “inactive”, the Potency (CP215) was “inactive” and the Potency (CP217) was “inactive”.
With CCOC(=O)c1ccc(N)cc1 the activity, negative = inhibition [1, 4] was 6.05%, the activity, negative = inhibition [1, 5] was 7.01% and the Potency (3D7) was “inactive”. For the same molecule, the Potency (7G8) was “inactive”, the Potency (AA1029) was “inactive” and the Potency (AS120) was “inactive”. The Potency (ATS189) was “inactive”, the Potency (ATS95) was “inactive” and the Potency (C2A) was “inactive”. The Potency (CP185) was “inactive”, the Potency (CP191) was “inactive” and the Potency (CP192) was “inactive”. For the same molecule, the Potency (CP194) was “inactive”, the Potency (CP201) was “inactive” and the Potency (CP203) was “inactive”. For the same molecule, the Potency (CP211) was “inactive”, the Potency (CP215) was “inactive” and the Potency (CP217) was “inactive”.
In the case of NS(=O)(=O)c1ccc(Cl)c(S(N)(=O)=O)c1, the activity, negative = inhibition [1, 2] is reported as 8.67%, the activity, negative = inhibition [1, 3] is reported as 14.1% and the Potency (3D7) is reported as “inactive”. For the same molecule, the Potency (7G8) was “inactive”, the Potency (AA1029) was “inactive” and the Potency (AS120) was “inactive”. For the same molecule, the Potency (ATS189) was “inactive”, the Potency (ATS95) was “inactive” and the Potency (C2A) was “inactive”. The Potency (CP185) was “inactive”, the Potency (CP191) was “inactive” and the Potency (CP192) was “inactive”. The Potency (CP194) was “inactive”, the Potency (CP201) was “inactive” and the Potency (CP203) was “inactive”. For the same molecule, the Potency (CP211) was “inactive”, the Potency (CP215) was “inactive” and the Potency (CP217) was “inactive”.
